About 83,000 compounds went through this panel and 20% of them were active in at least one assay; those are over-represented in the sample as a whole.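 Results are percent growth after 48 hours of single-concentration exposure. 100 means growth as in untreated cells, lower positive values show inhibition; negative values down to -100 show cell death.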 A number with no mark means an inactive call. Activity calls are given as the source filed them. Rule for the calls: active = growth percent below 10; inactive = the rest.
What was measured:
Assay in all cases: NCI-60 one-dose screen, 48 h (100 = growth as untreated, 0 = no growth, -100 = all killed)
Conditions in all cases: 10 µM unless noted
T-47D breast = tested on: T-47D breast
BT-549 breast = tested on: BT-549 breast
MDA-MB-435 melanoma = tested on: MDA-MB-435 melanoma
SW-620 colon = tested on: SW-620 colon
MCF7 breast = tested on: MCF7 breast
HCT-116 colon = tested on: HCT-116 colon
HCC-2998 colon = tested on: HCC-2998 colon
KM12 colon = tested on: KM12 colon

| Compound | growth (T-47D breast) | growth (BT-549 breast) | growth (MDA-MB-435 melanoma) | growth (SW-620 colon) | growth (MCF7 breast) | growth (HCT-116 colon) | growth (HCC-2998 colon) | growth (KM12 colon) |
| --- | --- | --- | --- | --- | --- | --- | --- | --- |
| COc1ccc2[nH]cc(/C=N/Nc3nc4ccccc4s3)c2c1 | 2.18% (active) | 58.7% | 66.2% | 74.7% | 22.5% | 46.8% | 41% | 13.6% |
| COc1cc(OC)c(/C=C/S(=O)(=O)Cc2ccc(OC)c(NCC(=O)NO)c2)c(OC)c1 | 74.3% | 11.6% | -8.04% (active) | 28.3% | 11% | 3.2% (active) | 14.2% | 4.53% (active) |
| COc1ccc(Oc2ccc(/C=N/NC(=O)CSc3nc4ccccc4c(=O)n3-c3ccc(Cl)cc3)cc2)cc1 | 37.8% | 89.4% | 87.7% | 44.4% | 49.3% | 13.3% | 83.3% | 77.2% |
| N=c1c2cc(-c3ccccc3)oc2ncn1/N=C/c1ccc(Cl)cc1 | 81% | 105% | 72.6% | 29.5% | 70.8% | 66.6% | 102% | 31% |
| CNC(=O)c1cc(Oc2ccc3nc(NC(=O)c4cc(N5CCOCC5)cc(C(F)(F)F)c4)sc3c2)ccn1 | 74.2% | 88.1% | 67.8% | 107% | 75.5% | 63.1% | 114% | 71.3% |
| CC1=CC(=O)C2=C(C)CC(OC(=O)CCc3ccccc3)[C@@H]3[C@H](OC(=O)[C@@H]3C)[C@@H]12 (stereo not given in full) | 96.5% | 98.9% | 93.3% | 96.7% | 83.9% | 69.2% | 102% | 91.2% |
| N#Cc1cccc(CN2CCC3=C(C2)C(=O)N(Cc2ccc(Cl)cc2)C2=NCCN23)c1 | 23.7% | 45.4% | 19.9% | 33% | 14.1% | 19.6% | 17.6% | 40.9% |
| NS(=O)(=O)c1ccc(Nc2nc(N/N=C/c3c[nH]c4ccccc34)nc(Nc3ccccc3)n2)cc1 | 35.3% | 48.8% | 31.3% | 49% | 18.8% | 15.9% | 52.6% | 27.3% |
| O=C(CNc1nc(-c2cccc([N+](=O)[O-])c2)cs1)Nc1cccc([N+](=O)[O-])c1 | -5.2% (active) | 15.2% | -15.5% (active) | 1.81% (active) | -1.07% (active) | -8.55% (active) | -55.9% (active) | 4.12% (active) |
| CCC1=Cc2cc(OC)ccc2OC12C=Cc1cc(OC)ccc1O2 (stereo not given) | 52.8% | 75.3% | -28.5% (active) | 28.3% | 15.3% | 14.2% | 22.9% | 19.3% |
| C=CCn1c(SCC(=O)Nc2ccc(C(=O)/C=C/c3ccc(C)cc3)cc2)nnc1-c1c[nH]c2ccccc12 | 70% | 107% | 96.7% | 96.9% | 20.2% | -2.08% (active) | 102% | 96.6% |
| CCNC(=O)N1CCc2cc(OC)c(OCCc3ccc(OC)cc3)cc2C1c1ccc([N+](=O)[O-])cc1C (stereo not given) | 53% | 20.1% | 14.5% | 23.8% | 18.4% | 8.8% (active) | 14.5% | 18.6% |
| CC/C(=C/c1cc(OC)ccc1O)c1ccc2cc(OC)ccc2[o+]1 | 52.9% | 51.5% | -28.3% (active) | 33.2% | 16.6% | 26.8% | 81.8% | 46.1% |
| CC(Nc1c(C#N)cnc2ccc(-c3cnc(N)nc3)cc12)c1ccccc1 (stereo not given) | 9.18% (active) | 4.06% (active) | 15.5% | 18.2% | 8.42% (active) | 10.7% | 8.61% (active) | 10.8% |
| COc1cc(/C=N/NC(=O)c2cn(C3CC3)c3c(OC)c(N4CC5CCCNC5C4)c(F)cc3c2=O)ccc1O (stereo not given) | -30.4% (active) | 107% | 95.3% | 0.437% (active) | -27.7% (active) | -59.1% (active) | 14.8% | 69.2% |
| COc1ccc([C@@H]2c3[nH]c4ccccc4c3C[C@H]3C(=O)N(C4CCN(CC5CCCCC5)CC4)CC(=O)N23)c(OC)c1 | 101% | 80.3% | 73.6% | 80.1% | 42.6% | 50% | 78.6% | 82.3% |
| C=CCn1c(SCC(=O)Nc2ccc(C(=O)/C=C/c3ccc(Cl)cc3)cc2)nnc1-c1c[nH]c2ccccc12 | 60.5% | 111% | 83.5% | 88.3% | 9.26% (active) | -46% (active) | 97.1% | 80.4% |
| COc1cc(-c2nc(SC(C)C)n(C(C)C)c(=O)c2C#N)ccc1OCc1ccccc1 | 52.6% | 93.8% | 85% | 52.4% | 75.3% | 42.9% | 87.6% | 95.1% |
| O=C(NNc1nc2cc(F)cc(F)c2n2cccc12)c1cnccn1 | 10.3% | 24.1% | 31.3% | 21.7% | 3.97% (active) | 12.3% | 49.9% | 28.7% |
| Cc1cccc(/C=C/C(=O)Nc2ncc(Cc3cccc(C)c3)s2)c1 | 32.7% | 66.6% | -70.2% (active) | 16.8% | 15.1% | 23.1% | 34.8% | 6.43% (active) |
| Cc1ccc(S(=O)(=O)N(CC[C@@H]2C[C@H]2c2cc3ccccc3o2)S(=O)(=O)c2ccc(C)cc2)cc1 | 78.3% | 98% | 104% | 95.2% | 79.6% | 92.5% | 100% | 103% |
| CC(O)c1cc2ccccc2c(=O)o1 (stereo not given) | 104% | 105% | 96.3% | 98.9% | 91.5% | 108% | 99.9% | 106% |
| O=C(Nc1nc2ccc([N+](=O)[O-])cc2s1)Nc1ccccc1Br | 33.8% | 71.7% | 38.2% | 39.2% | 24.8% | 18.1% | 37.8% | 15.1% |
| COc1ccc2c(c1)c(CC(=O)[Se]CC#N)c(C)n2C(=O)c1ccc(Cl)cc1 | 22.4% | 75.9% | 26.5% | -32.7% (active) | 17.3% | -46.7% (active) | -4.68% (active) | -5.24% (active) |
| COc1ccc(C2CC(c3ccc(Nc4nc(NCCO)nc(N5CCOCC5)n4)cc3)=Nc3c(N)nc(N)nc3N2)cc1 (stereo not given) | 90.5% | 99.2% | 108% | 101% | 86.2% | 100% | 105% | 89% |
| CCOc1ccc(NC2=C(Cl)C(=O)c3nc(C)ccc3C2=O)cc1 | -43.8% (active) | 46.5% | -83.7% (active) | -55.3% (active) | -67% (active) | -83.6% (active) | -55.7% (active) | 57.4% |
| NC(N)=Nc1ccc(Oc2cccc(Nc3ccc(Br)c(C(F)(F)F)c3)c2)cn1 | 12.9% | -2.65% (active) | -89.1% (active) | -79% (active) | -56.8% (active) | -64.8% (active) | -85.6% (active) | -72.5% (active) |
| CC(C)(C)c1ccc(CC(=O)Nc2sc3c(c2C(N)=O)CCC(=O)C3)cc1 | -15.4% (active) | 9.57% (active) | 1.24% (active) | 3.83% (active) | 5.89% (active) | 5.7% (active) | 25.5% | -3.85% (active) |
| Cc1ccc(-c2cc3nc(C(Cl)Cl)nc(C)n3n2)cc1 | 94.6% | 115% | 110% | 107% | 88.3% | 108% | 115% | 99.1% |
| CCOc1cccc(-c2nc3sccn3c2-c2ccnc(S(C)(=O)=O)n2)c1 | 65.8% | 122% | 95% | 103% | 36% | 92.6% | 80.8% | 87.6% |

Source: PubChem BioAssay (NCI)
